The text below walks through data of PubChem BioAssay (EPA / NIEHS).

Activity calls are given as the source filed them. How the source made its calls: active means hit-call score of the fitted dose curve at least 0.9, where 1 is the maximum; inactive means score below 0.9.

Read-out in the assay: Decorin, DCN (gene 1634)
Description: BSK_MyoF_Decorin: BioMAP Diversity Plus: MyoF Assay for Decorin Biomarker Activity (AID 2284265). The note with it: primary human lung fibroblasts. In short, it runs like this:
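Compound is added to lung fibroblast cultures; cells incubate 24 h; decorin is then measured by ELISA; the response is analysed upward against DMSO controls.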
Regarding `O=C1OC2(c3ccccc31)c1ccc(O)c(Br)c1Oc1c2ccc(O)c1Br`, the outcome was inactive. The entry for `CS(=O)(=O)c1ccc(C2=C(c3ccccc3)C(=O)OC2)cc1` is “inactive”.

On to `COc1ccc(OC)c(N=Nc2c(O)ccc3ccccc23)c1`, for which the result was inactive. For `c1ccc2cc(Nc3ccc(Nc4ccc5ccccc5c4)cc3)ccc2c1` the value was “inactive”.

Take `CCN(CC)C(=O)N(CC)CC`: the result was inactive.

Take `Clc1cc(Cl)c(-c2c(Cl)c(Cl)cc(Cl)c2Cl)cc1Cl`: the result was inactive. For `C=C(C)[C@H]1CC=C(C)C(=O)C1` the value was “inactive”; for `CC(=O)c1c(C)c([N+](=O)[O-])c(C(C)(C)C)c([N+](=O)[O-])c1C`, “inactive”; for `CC(C)(N=C=O)c1cccc(C(C)(C)N=C=O)c1`, “inactive”.

Regarding `CN(c1nccc(=O)[nH]1)C1CCN(c2nc3ccccc3n2Cc2ccc(F)cc2)CC1`, the outcome was inactive. The entry for `CCCCCCCCCCCCCCCC(=O)OC/C=C(C)/C=C/C=C(C)/C=C/C1=C(C)CCCC1(C)C` is “inactive”. The entry for `CC=Cc1ccc(OCC)c(O)c1` is “inactive”; for `O=C1c2ccccc2C(=O)c2c(O)ccc(O)c21` it is “inactive”.

With `C1=CC2C3C=CC(C3)C2C1` (stereo not given), the result was inactive. For `CC(C=O)Cc1ccc(C(C)(C)C)cc1` (stereo not given) the value was “inactive”.
